The results in this text go back to the supplement of paper PMC7366291.

Structures can show the parent of a compound that is named as a salt. ± gives the standard deviation or the standard deviation of the averaged measurements.

Common to all, as to conditions: 25 µM; exposure: 24-48 hpf
In assay [1] the test system is Danio rerio Tg(wt1b:EGFP) embryo, pronephros. Nature of the assay: glomerular separation, fold change vs DMSO control; higher = glomeruli further apart (abnormal). In a few lines:
(§1)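 Distances and angles describing the pronephros were computed by a Fiji macro from 16 reference points set manually on maximum projections of dorsal images. These images came from dechorionated Tg(wt1b:EGFP) zebrafish embryos held in agarose-filled 96-well plates after exposure to 25 μM compound in 0.5% DMSO, in HEPES-buffered E3 with 0.003% PTU, from 24 to 48 hpf at 28.5°C. Any value more than 2 SD from the feature mean was excluded. Features are stated as fold change relative to the mean of same-day DMSO-treated embryos.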

For assay [2] the test system is unchanged. Nature of the assay: glomerular width (mean of left and right), fold change vs DMSO control; higher = wider glomerulus. In a few lines:
as §1

Assay [3] has the same test system. Nature of the assay: fraction of imaged embryos annotated as normal kidney; higher = less nephrotoxic; extreme values may be limits of the assay. The method, boiled down:
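Embryos of the Tg(wt1b:EGFP) zebrafish line were dechorionated and held in 12-well plates with 25 μM compound in 0.5% DMSO and 5 mM HEPES-buffered E3 containing 0.003% PTU, from 24 to 48 hpf at 28.5°C. Larvae were then anaesthetised with tricaine, set dorsal side up in agarose-filled 96-well plates, and their pronephroi imaged by widefield fluorescence at 470 nm over 10 z-slices. Each value is the fraction of embryos per treatment placed in the normal-kidney category after manual annotation of maximum projections.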

The test system is the same in assay [4]. Nature of the assay: pronephric angle neck segment to proximal convoluted tubule (mean of left and right), fold change vs DMSO control; higher = larger pronephric angle. In a few lines: as §1

For `CN(C)CCC(c1ccccc1)c1ccccn1` (configuration not stated) [Pheniramine maleate], the glomerular separation in assay [1] is 0.928 ± 0.19. This compound also yielded a glomerular width in assay [2] of 1.07 ± 0.064. For the same compound, the “fraction of imaged embryos annotated as normal kidney” value (from here on “fraction of imaged embryos annotated”) in assay [3] was 0.833. Further, the “pronephric angle neck segment” value in assay [4] came out at 0.9206 ± 0.0039.
`CN(C)CCCN1c2ccccc2Sc2ccc(Cl)cc21` [Chlorpromazine hydrochloride] registered a glomerular separation in assay [1] of 0.83 ± 0.37. The compound also showed a glomerular width in assay [2] of 1.01 ± 0.1. In assay [3], the “fraction of imaged embryos annotated” value turned out to be 0.833. Moreover, the “pronephric angle neck segment” value in assay [4] came out at 0.974 ± 0.024.
In the same order, the values of `CCCCCNC(=N)N/N=C/c1c[nH]c2ccc(OC)cc12` [Tegaserod maleate] are 1.26 ± 0.31, 0.997 ± 0.032, 0.7 and 0.963 ± 0.048.
Taken in the same sequence, the figures for `COc1nc(C)nc(Cl)c1NC1=NCCN1` [Moxonidine] were 1.07 ± 0.47, 1.01 ± 0.011, 1 and 0.96 ± 0.0097.
Taken in the same sequence, the figures for `CCc1nn(CCCN2CCN(c3cccc(Cl)c3)CC2)c(=O)n1CCOc1ccccc1` [Nefazodone hydrochloride] were 0.987 ± 0.43, 1.05 ± 0.061, 0.727 and 0.989 ± 0.012.
The compound `C[C@@](Cc1ccc(O)c(O)c1)(NN)C(=O)O` [Carbidopa] showed a glomerular separation in assay [1] of 1.24 ± 0.38. For the same compound, in assay [2], the glomerular width was found to be 1.0027 ± 0.00014. Also, in assay [3], the “fraction of imaged embryos annotated” value was 0.833. Moreover, the “pronephric angle neck segment” value in assay [4] worked out at 1.047 ± 0.0029.
In assay [1], `Cc1cc(=O)n(-c2ccccc2)n1C` [Antipyrine] yielded a glomerular separation of 1 ± 0.28. In assay [2], this compound yielded a glomerular width of 0.98 ± 0.024. Besides, in assay [3], the “fraction of imaged embryos annotated” value was determined as 0.667. Moreover, the “pronephric angle neck segment” value in assay [4] was found to be 1 ± 0.043.
Taken in the same sequence, the figures for `O=C(O)Cc1ccc(-c2ccccc2)cc1` [Felbinac] were 4.74 ± 1.6, 0.627 ± 0.0096, 0 and 1.73 ± 0.04.
Taken in the same sequence, the figures for `CO/N=C(\C(=O)N[C@@H]1C(=O)N2C(C(=O)O)=C(COC(N)=O)CS[C@H]12)c1ccco1` [Cefuroxime sodium salt] were 1.05 ± 0.35, 0.997 ± 0.025, 1 and 0.985 ± 0.025.
In assay [1], `C=CCOc1ccccc1OCC(O)CNC(C)C` (configuration not stated) [Oxprenolol hydrochloride] yielded a glomerular separation of 0.751 ± 0.34. In assay [2], this compound registered a glomerular width of 1.002 ± 0.0059. Also, in assay [3], the “fraction of imaged embryos annotated” value was found to be 0.75. The “pronephric angle neck segment” value in assay [4] amounted to 1.0054 ± 0.00047.
Taken in the same sequence, the figures for `Clc1ccc2nsnc2c1NC1=NCCN1` [Tizanidine hydrochloride] were 1.02 ± 0.43, 1.01 ± 0.016, 0.833 and 0.984 ± 0.036.
Consider `Cc1cccc(C)c1NC(=O)C(C)N` (configuration not stated) [Tocainide hydrochloride], for which the glomerular separation in assay [1] stood at 1.08 ± 0.37. The compound also showed a glomerular width in assay [2] of 0.975 ± 0.0083. Besides, the “fraction of imaged embryos annotated” value in assay [3] came out at 1. Moreover, the “pronephric angle neck segment” value in assay [4] was 0.941 ± 0.048.
In the same order, the values of `Nc1ccc(S(=O)(=O)Nc2cnc3ccccc3n2)cc1` [Sulfaquinoxaline sodium salt] are 0.886 ± 0.3, 0.97 ± 0.033, 1 and 1.09 ± 0.012.
In assay [1], `CC(C[N+](C)(C)C)OC(N)=O` (configuration not stated) [Bethanechol chloride] registered a glomerular separation of 0.946 ± 0.32. In assay [2], the glomerular width came to 1.023 ± 0.0027. The “fraction of imaged embryos annotated” value in assay [3] turned out to be 0.833. Besides, in assay [4], the “pronephric angle neck segment” value came to 0.998 ± 0.024.
In the same order, the values of `CCOC(=O)[C@H](CCc1ccccc1)N[C@@H](C)C(=O)N1[C@H](C(=O)O)C[C@@H]2CCC[C@@H]21` [Ramipril] are 0.977 ± 0.26, 0.8501 ± 0.0032, 1 and 1.037 ± 0.0046.
In the same order, the values of `Cc1ccc(C)c(OCCCC(C)(C)C(=O)O)c1` [Gemfibrozil] are 5.88 ± 2.2, 0.602 ± 0.06, 0 and 1.73 ± 0.11.
Consider `C1CCC(C(CC2CCCCN2)C2CCCCC2)CC1` (configuration not stated) [Perhexiline maleate], for which, in assay [1], the glomerular separation turned out to be 1.12 ± 0.32. In assay [2], this compound came in with a glomerular width of 0.9631 ± 0.0089. Further, in assay [3], the “fraction of imaged embryos annotated” value is 0.909. In assay [4], the “pronephric angle neck segment” value came out at 1.006 ± 0.00027.
In the same order, the values of `COc1ccc2cc([C@H](C)C(=O)O)ccc2c1` [Naproxen] are 2.89 ± 1.8, 0.9508 ± 0.0065, 0.167 and 1.52 ± 0.036.
Taken in the same sequence, the figures for `CCCc1nc(C)c2c(=O)nc(-c3cc(S(=O)(=O)N4CCN(CC)CC4)ccc3OCC)[nH]n12` [Vardenafil] were 1.24 ± 0.46, 1.02 ± 0.021, 0.667 and 0.981 ± 0.041.
Taken in the same sequence, the figures for `CC[C@H](C)C(=O)O[C@H]1C[C@H](O)C=C2C=C[C@H](C)[C@H](CC[C@@H](O)C[C@@H](O)CC(=O)O)[C@H]21` [Pravastatin] were 1.12 ± 0.39, 0.865 ± 0.051, 1 and 1.03 ± 0.035.
In assay [1], `CCSc1ccc2c(c1)N(CCCN1CCN(C)CC1)c1ccccc1S2` [Thiethylperazine dimalate] yielded a glomerular separation of 0.677 ± 0.22. Also, in assay [2], the glomerular width is 1.054 ± 0.0092. Besides, in assay [3], the “fraction of imaged embryos annotated” value is 0.833. Further, the “pronephric angle neck segment” value in assay [4] came out at 0.9766 ± 0.0079.
Taken in the same sequence, the figures for `O=C(Cn1ccnc1[N+](=O)[O-])NCCO` [Etanidazole] were 0.807 ± 0.34, 1.06 ± 0.014, 0.917 and 0.9304 ± 0.004.
As for `CCCC1O[C@@H]2C[C@H]3[C@@H]4CCC5=CC(=O)C=C[C@]5(C)[C@H]4[C@@H](O)C[C@]3(C)[C@]2(C(=O)CO)O1` (some centres not stated) [Budesonide], the glomerular separation in assay [1] worked out at 0.957 ± 0.24. Moreover, the glomerular width in assay [2] came out at 1.29 ± 0.049. Further, the “fraction of imaged embryos annotated” value in assay [3] worked out at 0.833. Further, the “pronephric angle neck segment” value in assay [4] came to 1.04 ± 0.12.
With `CCS(=O)(=O)CCn1c([N+](=O)[O-])cnc1C` [Tinidazole], in assay [1], the glomerular separation amounted to 0.882 ± 0.35. Besides, the glomerular width in assay [2] came to 1.04 ± 0.036. Further, the “fraction of imaged embryos annotated” value in assay [3] was found to be 0.833. The “pronephric angle neck segment” value in assay [4] was 1.02 ± 0.037.
With `CC1(C)O[C@@H]2[C@@H](CO[C@@]3(COS(N)(=O)=O)OC(C)(C)O[C@@H]23)O1` [Topiramate], in assay [1], the glomerular separation amounted to 1.18 ± 0.51. The compound further had a glomerular width in assay [2] of 1.086 ± 0.0046. The “fraction of imaged embryos annotated” value in assay [3] is 0.583. For the same compound, the “pronephric angle neck segment” value in assay [4] is 1 ± 0.025.
`O=c1oc2ccccc2c(O)c1Cc1c(O)c2ccccc2oc1=O` [Dicumarol]: in assay [1], the glomerular separation turned out to be 0.799 ± 0.23. The compound also had a glomerular width in assay [2] of 0.772 ± 0.025. Moreover, the “fraction of imaged embryos annotated” value in assay [3] came to 0.9. Moreover, the “pronephric angle neck segment” value in assay [4] stood at 1.14 ± 0.08.
Taken in the same sequence, the figures for `CC(C)[C@H](N)C(=O)OCCOCn1cnc2c(=O)nc(N)[nH]c21` [Valacyclovir hydrochloride] were 0.851 ± 0.28, 1 ± 0.066, 0.917 and 0.955 ± 0.044.
As for `CCCCCN(C)CCC(O)(P(=O)(O)O)P(=O)(O)O` [Ibandronate sodium], the glomerular separation in assay [1] turned out to be 0.837 ± 0.21. Further, the glomerular width in assay [2] was determined as 1.06 ± 0.025. Further, the “fraction of imaged embryos annotated” value in assay [3] was determined as 0.833. Moreover, in assay [4], the “pronephric angle neck segment” value was determined as 0.981 ± 0.048.
